# From paper PMC11062922 (Nature Chemical Biology, 2023)
# Like-named read-outs stand apart in the source and are kept apart here.
# Legend:
# Design in all cases: species or system human, MV4-11 + K-562 + COLO205 + SK-N-BE2 + OVCAR-8
# MAPK8 = conditions: read-out: apparent Kd, n = 1
# PTK6 = conditions: read-out: apparent Kd; compound concentrations:100 nM and 1000 nM (sheet 'Samples'); n = 1
# PRKX = conditions: read-out: apparent Kd; compound concentrations: 100 nM and 1000 nM (sheet 'Samples'), CATDS: 5.4979506066670798E-2; n = 1
# TNIK = conditions: read-out: apparent Kd, n = 1
# ADCK1 = conditions: read-out: apparent Kd, n = 1
# ROCK2 = conditions: read-out: apparent Kd, n = 1
# CDK17 = conditions: read-out: apparent Kd, n = 1
# RPS6KA4 = conditions: read-out: apparent Kd, n = 1
# STK3 = conditions: read-out: apparent Kd, n = 1
# CSNK1A1 = conditions: read-out: apparent Kd, n = 1
# CSNK1E = conditions: read-out: apparent Kd, compound concentrations: 100 nM and 1000 nM (sheet 'Samples'), n = 1
# RIOK2 = conditions: read-out: apparent Kd, n = 1
# ATM = conditions: read-out: apparent Kd; compound concentrations:100 nM and 1000 nM (sheet 'Samples'); n = 1
# PHKG2 = conditions: read-out: apparent Kd, n = 1
# [1] = compound concentrations:100 nM and 1000 nM (sheet 'Samples')
smiles,measurement,setting,value
CS(=O)(=O)CCn1c(=O)c(Oc2ccc(F)cc2F)cc2cnc(NC3CCOCC3)nc21 [RO5027956-000],potency estimated from few doses,MAPK8; [1],1.13 µM
same,potency estimated from few doses,PTK6,1.31 µM
O=C1N=C(NCc2cccs2)O/C1=C\c1ccc2ncccc2c1 [RO4624208-000],potency estimated from few doses,PRKX,0.966 µM
same,potency estimated from few doses,"TNIK; compound concentrations: 100 nM and 1000 nM (sheet 'Samples'), CATDS: 4.4189138056131998E-2",2.33 µM
CCn1c(-c2nonc2N)nc2c(C#CC(C)(C)O)nc(O[C@@H](CN)c3ccccc3)cc21.O=C(O)C(F)(F)F [GSK1007102B],potency estimated from few doses,ADCK1; [1],0.788 µM
same,potency estimated from few doses,ROCK2; [1],1.67 µM
CNCC#Cc1c(F)ccc2c1/C(=C/c1[nH]ccc1OC)C(=O)N2.Cl [RO0281601-001],potency estimated from few doses,"CDK17; compound concentrations: 100 nM and 1000 nM (sheet 'Samples'), CATDS: 2.8122134627670499E-2",0.838 µM
same,potency estimated from few doses,"RPS6KA4; compound concentrations: 100 nM and 1000 nM (sheet 'Samples'), CATDS: 3.0047903909945699E-2",0.696 µM
same,potency estimated from few doses,"STK3; compound concentrations: 100 nM and 1000 nM (sheet 'Samples'), CATDS: 2.2839730138462501E-2",1.65 µM
same,potency estimated from few doses,"TNIK; compound concentrations: 100 nM and 1000 nM (sheet 'Samples'), CATDS: 2.1303462940689799E-2",2.18 µM
c1cnn2ncc(-c3ccnc(Nc4ccc5c(c4)OCCO5)n3)c2c1 [GW806290X],potency estimated from few doses,"ADCK1; compound concentrations: 100 nM and 1000 nM (sheet 'Samples'), CATDS: 2.0516224728304101E-2",1.82 µM
same,potency estimated from few doses,"CSNK1A1; compound concentrations: 100 nM and 1000 nM (sheet 'Samples'), CATDS: 2.11429118311642E-2",1.62 µM
same,potency estimated from few doses,CSNK1E; CATDS: 2.4076386460309102E-2,1.05 µM
same,potency estimated from few doses,"MAPK8; compound concentrations: 100 nM and 1000 nM (sheet 'Samples'), CATDS: 3.07479356857355E-2",0.532 µM
same,potency estimated from few doses,"RIOK2; compound concentrations: 100 nM and 1000 nM (sheet 'Samples'), CATDS: 4.9537974032322102E-2",0.183 µM
CNCc1ccc(-c2cc(-c3nc(-c4ccc(S(=O)(=O)C(C)C)cc4)cnc3N)on2)cc1 [VE-822],potency estimated from few doses,ATM,0.0135 µM
same,potency estimated from few doses,TNIK; [1],1.65 µM
COc1cc[nH]c1/C=C1\C(=O)Nc2ccc(F)c(C#CC3(O)CCNCC3)c21.Cl [RO0282986-001],potency estimated from few doses,"ADCK1; compound concentrations: 100 nM and 1000 nM (sheet 'Samples'), CATDS: 9.6711432627754196E-3",1.51 µM
same,potency estimated from few doses,"CSNK1A1; compound concentrations: 100 nM and 1000 nM (sheet 'Samples'), CATDS: 9.4699947154489802E-3",1.66 µM
same,potency estimated from few doses,"MAPK8; compound concentrations: 100 nM and 1000 nM (sheet 'Samples'), CATDS: 1.15534009295916E-2",0.801 µM
same,potency estimated from few doses,"PHKG2; compound concentrations: 100 nM and 1000 nM (sheet 'Samples'), CATDS: 1.06478310552471E-2",1.05 µM
same,potency estimated from few doses,"ROCK2; compound concentrations: 100 nM and 1000 nM (sheet 'Samples'), CATDS: 1.22765922159753E-2",0.668 µM
same,potency estimated from few doses,"RPS6KA4; compound concentrations: 100 nM and 1000 nM (sheet 'Samples'), CATDS: 2.8007008589504299E-2",0.111 µM
same,potency estimated from few doses,"STK3; compound concentrations: 100 nM and 1000 nM (sheet 'Samples'), CATDS: 1.6307369361129399E-2",0.326 µM
same,potency estimated from few doses,"TNIK; compound concentrations: 100 nM and 1000 nM (sheet 'Samples'), CATDS: 1.31715083861153E-2",0.55 µM
O=C(O)C(F)(F)F.O=c1[nH]ccc2nc(N[C@@H]3CCNC3)nc(Nc3cc(Cl)cc(Cl)c3)c12 [GSK2188764A],potency estimated from few doses,ADCK1; [1],1.68 µM
same,potency estimated from few doses,PHKG2; [1],0.786 µM
same,potency estimated from few doses,RPS6KA4; [1],0.472 µM
same,potency estimated from few doses,STK3; [1],0.847 µM
same,potency estimated from few doses,TNIK; [1],1.27 µM
CN(C)CC(O)COc1ccc(Nc2nccc(-c3cnn4nc(N5CCOCC5)ccc34)n2)cc1 (centres unmarked) [GW767488X],potency estimated from few doses,ADCK1; [1],0.587 µM
same,potency estimated from few doses,CDK17; [1],0.2 µM
same,potency estimated from few doses,CSNK1A1; [1],1.25 µM
same,potency estimated from few doses,MAPK8; [1],0.127 µM
same,potency estimated from few doses,PHKG2; [1],2.25 µM
same,potency estimated from few doses,RIOK2; [1],0.206 µM
same,potency estimated from few doses,ROCK2; [1],1.44 µM
CCN(CC)Cc1ccc(Nc2nccc(-c3cnn4ncccc34)n2)cc1 [GW780056X],potency estimated from few doses,"ADCK1; compound concentrations: 100 nM and 1000 nM (sheet 'Samples'), CATDS: 2.0575256748511801E-2",1.2 µM
same,potency estimated from few doses,"CDK17; compound concentrations: 100 nM and 1000 nM (sheet 'Samples'), CATDS: 2.15986885679498E-2",1.03 µM
same,potency estimated from few doses,CSNK1E; CATDS: 7.3916034222461E-2,0.0721 µM
same,potency estimated from few doses,"MAPK8; compound concentrations: 100 nM and 1000 nM (sheet 'Samples'), CATDS: 2.1413758236852699E-2",1.05 µM
